From PubChem BioAssay AID1159580 (chemical genetic matrix, 2015)
Values joined by “and” are separate entries in the source; they are usually repeats but may differ in a detail not shown here. Equal entries are not always repeated. Hit rate of the full screen: of about 5,500 compounds, about 2,000 (36%) were called active. About 18% were inconclusive and are not listed. Cut-off read from the data, not from the text of the source: active = normalized growth mostly below about 0.91 (no sharp cut-off); inconclusive = no clear call, values can overlap the other calls; inactive = mostly above about 0.92. Some of the results follow.

Test: chemical genetic growth profiling, strain panel (AID 1159580);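 note: tested at 20 µM; growth read once vehicle control cultures reached saturation at 30 °C; 1 = growth at the plate median or of vehicle wells; lower values mean less growth of the strain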
Conditions: S. cerevisiae deletion strains, growth OD

Measured: normalized growth

NC[C@H](O)c1ccc(O)c(O)c1
inactive: locus YAL013W, strain DEP1, stronger effect = lower value 1.01 | locus YAL021C, strain ccr4, stronger effect = lower value 0.984 | locus YAL026C, strain drs2, stronger effect = lower value 0.99 | locus YAL030W, strain snc1, stronger effect = lower value 1.01 | locus YBL061C, strain skt5, stronger effect = lower value 1.01 | locus YBR009C, strain hhf1, stronger effect = lower value 1.01 | locus YBR021W, strain FUR4, stronger effect = lower value 1.01 | locus YBR023C, strain chs3, stronger effect = lower value 1.02 | locus YBR171W, strain sec66, stronger effect = lower value 0.996 | locus YBR229C, strain ROT2, stronger effect = lower value 1.01 | locus YBR231C, strain swc5, stronger effect = lower value 0.984 | locus YBR279W, strain paf1, stronger effect = lower value 1.02 | locus YCL011C, strain gbp2, stronger effect = lower value 0.999 | locus YCL016C, strain dcc1, stronger effect = lower value 1.02 | locus YCL029C, strain bik1, stronger effect = lower value 1.01 | locus YCL061C, strain MRC1, stronger effect = lower value 1.01 | locus YCL069W, strain vba3, stronger effect = lower value 0.991 | locus YCR088W, strain abp1, stronger effect = lower value 1.01 | locus YDL005C, strain med2, stronger effect = lower value 1 | locus YDL035C, strain GPR1, stronger effect = lower value 1.01 | locus YDL040C, strain nat1, stronger effect = lower value 1.01 | locus YDL074C, strain BRE1, stronger effect = lower value 0.986 | locus YDL101C, strain DUN1, stronger effect = lower value 1.01 | locus YDL134C, strain PPH21, stronger effect = lower value 1.02 | locus YDL185W, strain tfp1, stronger effect = lower value 1.01 | locus YDL192W, strain arf1, stronger effect = lower value 1.01 | locus YDR001C, strain nth1, stronger effect = lower value 1 | locus YDR069C, strain doa4, stronger effect = lower value 0.981 | locus YDR101C, strain arx1, stronger effect = lower value 1 | locus YDR137W, strain rgp1, stronger effect = lower value 1.06 | locus YDR150W, strain NUM1, stronger effect = lower value 1 | locus YDR159W, strain sac3, stronger effect = lower value 1.01 | locus YDR162C, strain NBP2, stronger effect = lower value 1 | locus YDR195W, strain ref2 1.01 | locus YDR297W, strain sur2, stronger effect = lower value 1.01 | locus YDR318W, strain mcm21, stronger effect = lower value 1.03 | locus YDR334W, strain swr1, stronger effect = lower value 0.984 | locus YDR335W, strain msn5, stronger effect = lower value 0.999 | locus YDR388W, stronger effect = lower value 1.02 | locus YDR392W, strain spt3, stronger effect = lower value 0.987 | locus YDR502C, strain sam2, stronger effect = lower value 1.02 | locus YEL003W, strain gim4, stronger effect = lower value 0.986 | locus YEL037C, strain rad23, stronger effect = lower value 0.986 | locus YEL061C, strain CIN8 (second series), stronger effect = lower value 0.985 | locus YEL061C, strain CIN8, stronger effect = lower value 1.01 | locus YER015W, strain faa2, stronger effect = lower value 0.99 | locus YER016W, strain bim1, stronger effect = lower value 1 | locus YER110C, stronger effect = lower value 1.02 | locus YER111C, strain swi4, stronger effect = lower value 0.98 | locus YER155C, strain BEM2 (second series), stronger effect = lower value 1 | locus YER155C, strain BEM2, stronger effect = lower value 1.02 | locus YER167W, strain BCK2, stronger effect = lower value 1.02 | locus YFR010W, strain ubp6, stronger effect = lower value 0.953 | locus YGL078C, strain dbp3, stronger effect = lower value 1.01 | locus YGL086W, strain mad1, stronger effect = lower value 0.991 | locus YGL167C, strain pmr1, stronger effect = lower value 1 | locus YGL173C, strain kem1, stronger effect = lower value 0.999 | locus YGL227W, strain vid30, stronger effect = lower value 1 | locus YGL240W, strain doc1, stronger effect = lower value 1.03 | locus YGL248W, strain PDE1, stronger effect = lower value 1.01 | locus YGL253W, strain hxk2, stronger effect = lower value 0.994 | locus YGR135W, strain pre9, stronger effect = lower value 0.998 | locus YGR252W, strain gcn5, stronger effect = lower value 0.958 | locus YHR013C, strain ard1, stronger effect = lower value 1 | locus YHR027C, strain rpn1, stronger effect = lower value 1 | locus YHR030C, strain SLT2, stronger effect = lower value 1.01 and 0.962 | locus YHR079C, strain IRE1 (second series), stronger effect = lower value 1.02 | locus YHR079C, strain IRE1, stronger effect = lower value 0.953 | locus YHR094C, strain hxt1, stronger effect = lower value 1.03 | locus YHR129C, strain ARP1, stronger effect = lower value 0.999 | locus YHR142W, strain chs7, stronger effect = lower value 0.978 | locus YHR200W, strain rpn10, stronger effect = lower value 1.02 | locus YIL066C, strain RNR3, stronger effect = lower value 1.01 | locus YIL073C, strain SPO22, stronger effect = lower value 1.03 | locus YIL125W, strain kgd1, stronger effect = lower value 1.01 | locus YIR030C, strain dcg1, stronger effect = lower value 1.02 | locus YJL092W, strain hpr5, stronger effect = lower value 1 | locus YJL095W, strain BCK1 (second series), stronger effect = lower value 1.01 | locus YJL095W, strain BCK1, stronger effect = lower value 0.994 and 0.971 | locus YJL115W, strain asf1, stronger effect = lower value 1 | locus YJL129C, strain trk1, stronger effect = lower value 0.952 | locus YJL134W, strain LCB3, stronger effect = lower value 1.01 | locus YJL154C, strain vps35, stronger effect = lower value 1 | locus YJL164C, strain tpk1, stronger effect = lower value 1.01 | locus YJL166W, strain qcr8, stronger effect = lower value 1.02 | locus YJL168C, strain set2, stronger effect = lower value 1.02 | locus YJL187C, strain SWE1 (second series), stronger effect = lower value 1.01 | locus YJL187C, strain SWE1, stronger effect = lower value 0.999 | locus YJR043C, strain POL32, stronger effect = lower value 1.02
